Reference: publication PMC5700166

Legend:
[1] = biological target: T1, GST-Nv-NF-kB (Ser allele) (Nematostella vectensis, UniProt A7UNT2 2-411); test: protein-binding microarray (PBM); PBM: ~300 nM protein, 6 mM HEPES pH 7.8, 80 mM KCl, 0.5 mM EDTA, 0.5 mM EGTA, 6% glycerol, 35 ng/ul poly-dIdC, 1% milk, 1 h, room temperature; Ap Aiptasia and Nv Nematostella (sea anemones) / Co Capsaspora / Aq Amphimedon (sponge) / Dm Drosophila / Hu human; RHD is the Rel homology domain; high values mean tight binding; conditions: dsDNA, one strand shown
T1 sequence: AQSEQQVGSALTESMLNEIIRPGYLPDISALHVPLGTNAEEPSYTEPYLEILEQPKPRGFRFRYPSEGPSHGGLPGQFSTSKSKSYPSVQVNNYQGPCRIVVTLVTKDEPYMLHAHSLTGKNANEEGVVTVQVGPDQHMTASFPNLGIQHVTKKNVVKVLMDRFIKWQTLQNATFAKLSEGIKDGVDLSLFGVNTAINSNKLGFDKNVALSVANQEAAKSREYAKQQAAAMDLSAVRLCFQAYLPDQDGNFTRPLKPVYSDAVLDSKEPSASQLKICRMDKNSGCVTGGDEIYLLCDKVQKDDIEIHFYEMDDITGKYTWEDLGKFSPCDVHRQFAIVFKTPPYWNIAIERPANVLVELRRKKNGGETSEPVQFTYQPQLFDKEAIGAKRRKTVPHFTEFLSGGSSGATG

GST-Hu-p50 = GST-Hu-p50 (Homo sapiens, UniProt P19838 7-356); test: as above; conditions: dsDNA, one strand shown
Sequence of GST-Hu-p50 (P19838 7-356): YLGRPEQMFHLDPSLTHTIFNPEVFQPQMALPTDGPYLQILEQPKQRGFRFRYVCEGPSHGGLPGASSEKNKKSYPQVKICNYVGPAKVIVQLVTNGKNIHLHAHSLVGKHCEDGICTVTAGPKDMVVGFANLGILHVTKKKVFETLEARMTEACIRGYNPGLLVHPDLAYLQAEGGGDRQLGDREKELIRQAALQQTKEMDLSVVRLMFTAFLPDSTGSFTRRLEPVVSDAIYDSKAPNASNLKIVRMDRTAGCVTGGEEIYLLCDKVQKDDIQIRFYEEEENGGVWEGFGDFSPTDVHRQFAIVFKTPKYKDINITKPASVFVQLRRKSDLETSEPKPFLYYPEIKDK

Sequence | binding signal [1] [z-score] | binding signal (GST-Hu-p50) [z-score]
CCGATTAACATCAGGCACTCCCCTGATGTTAATCGGGTCTTGATTCGCTTGACGCTGCTG | 2.69 | 3.37
CCGATTAACATCAAAAGACCCCCTGATGTTAATCGGGTCTTGATTCGCTTGACGCTGCTG | 5.47 | 5.26
CCGATTAACATCACTGGGATTTCTGATGTTAATCGGGTCTTGATTCGCTTGACGCTGCTG | 1.8 | 2.5
CCGATTAACATCACGGTTTTTCCTGATGTTAATCGGGTCTTGATTCGCTTGACGCTGCTG | 1.21 | 1.62
CCGATTAACATCAGAAATTCCCATGATGTTAATCGGGTCTTGATTCGCTTGACGCTGCTG | 5.93 | 4.64
CCGATTAACATCACGGAAAACCCTGATGTTAATCGGGTCTTGATTCGCTTGACGCTGCTG | 1.92 | 2.12
CCGATTAACATCAATGGGTTTTCTGATGTTAATCGGGTCTTGATTCGCTTGACGCTGCTG | 2.25 | 1.9
CCGATTAACATCAGGGAATTACATGATGTTAATCGGGTCTTGATTCGCTTGACGCTGCTG | 4.68 | 3.82
CCGATTAACATCAGGGGGTACACTGATGTTAATCGGGTCTTGATTCGCTTGACGCTGCTG | 3.94 | 3.13
CCGATTAACATCAAGGATTTCCCTGATGTTAATCGGGTCTTGATTCGCTTGACGCTGCTG | 6.13 | 4.33
CCGATTAACATCAACATGGGAATTGATGTTAATCGGGTCTTGATTCGCTTGACGCTGCTG | 1.75 | 1.37
CCGATTAACATCAGGGAAAGAACTGATGTTAATCGGGTCTTGATTCGCTTGACGCTGCTG | 3.33 | 2.37
CCGATTAACATCAGGGGGACAAATGATGTTAATCGGGTCTTGATTCGCTTGACGCTGCTG | 5.1 | 3.81
CCGATTAACATCAGGGATATTTATGATGTTAATCGGGTCTTGATTCGCTTGACGCTGCTG | 2.29 | 2.35
CCGATTAACATCAGACAATTCCCTGATGTTAATCGGGTCTTGATTCGCTTGACGCTGCTG | 4.51 | 4.15
CCGATTAACATCAAAAACTACCCTGATGTTAATCGGGTCTTGATTCGCTTGACGCTGCTG | 4.59 | 3.73
CCGATTAACATCAGGGAAAAGGATGATGTTAATCGGGTCTTGATTCGCTTGACGCTGCTG | 4.08 | 1.47

Sequence | binding signal [1] [z-score] | binding signal (GST-Hu-p50) [z-score]
CCGATTAACATCAAAAAATACCATGATGTTAATCGGGTCTTGATTCGCTTGACGCTGCTG | 2.92 | 2.43
CCGATTAACATCAATATTTCCCATGATGTTAATCGGGTCTTGATTCGCTTGACGCTGCTG | 3.55 | 3.27
CCGATTAACATCAAGCGTTTCCCTGATGTTAATCGGGTCTTGATTCGCTTGACGCTGCTG | 3.6 | 1.47
CCGATTAACATCATGGAGGGAGGTGATGTTAATCGGGTCTTGATTCGCTTGACGCTGCTG | 1.02 | 1.63
CCGATTAACATCATTTCCCAAAATGATGTTAATCGGGTCTTGATTCGCTTGACGCTGCTG | 2.41 | 1.56
CCGATTAACATCAGGGACGGAAATGATGTTAATCGGGTCTTGATTCGCTTGACGCTGCTG | 2.34 | 2.19
CCGATTAACATCAATACACCCCCTGATGTTAATCGGGTCTTGATTCGCTTGACGCTGCTG | 4.34 | 4.34
CCGATTAACATCAGGAAACTACCTGATGTTAATCGGGTCTTGATTCGCTTGACGCTGCTG | 3.83 | 3.87
CCGATTAACATCAGGAATCTACCTGATGTTAATCGGGTCTTGATTCGCTTGACGCTGCTG | 1.79 | 2.27
CCGATTAACATCAGGGAATATTATGATGTTAATCGGGTCTTGATTCGCTTGACGCTGCTG | 5.41 | 3.86
CCGATTAACATCAGGGGCTGTACTGATGTTAATCGGGTCTTGATTCGCTTGACGCTGCTG | 2.32 | 3.36
CCGATTAACATCAGGCTTTCCCATGATGTTAATCGGGTCTTGATTCGCTTGACGCTGCTG | 1.98 | 1.36
CCGATTAACATCAGGGAAAACGATGATGTTAATCGGGTCTTGATTCGCTTGACGCTGCTG | 6.01 | 2.13
CCGATTAACATCAGGCCCCCCCCTGATGTTAATCGGGTCTTGATTCGCTTGACGCTGCTG | 3.9 | 4.51
CCGATTAACATCAGGAGTCCCCATGATGTTAATCGGGTCTTGATTCGCTTGACGCTGCTG | 4.11 | 4.86
CCGATTAACATCAGGGGACAACCTGATGTTAATCGGGTCTTGATTCGCTTGACGCTGCTG | 4.41 | 4.2
